# Source: PubChem BioAssay
# A selection: hits, their analogues and other compounds. The true share with any hit is near 3.4%.
# MITF inh = human MITF inhibition, primary screen | O75030 | inhibition, % at 2.6 µM | AID 1259374 | AlphaScreen MITF homodimerization, bead proximity signal | 650,000 compounds, 0.91% hits; in the data active = inhibition above about 50%
# TEAD-YAP block = TEAD-YAP interaction inhibition; AID 1259422; inhibition, % at 9.12 µM; HEK-TIYL cells, TEAD-Gal4/YAP UAS-luciferase luminescence; 640,000 compounds, 1.4% hits; in the data active = inhibition above about 32%
# FBW7 activator = activators of human E3 ligase FBW7. Q969H0. AlphaScreen FBW7–phospho-cyclin E peptide binding, activator screen. normalized activity (activation), % at 26.1 µM. 650,000 compounds, 0.13% hits; in the data active = normalized activity above about 1.9%;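 note: purified mutant Fbw7 with reduced substrate affinity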
# GPR151 ag = activates the human receptor GPR151. PathHunter beta-arrestin GPR151 cells, luminescence. activation, % at 11.2 µM. 650,000 compounds, 1% hits; in the data active = activation above about 4.9%
# Target sequence (Q8TDV0 whole entry, looked up): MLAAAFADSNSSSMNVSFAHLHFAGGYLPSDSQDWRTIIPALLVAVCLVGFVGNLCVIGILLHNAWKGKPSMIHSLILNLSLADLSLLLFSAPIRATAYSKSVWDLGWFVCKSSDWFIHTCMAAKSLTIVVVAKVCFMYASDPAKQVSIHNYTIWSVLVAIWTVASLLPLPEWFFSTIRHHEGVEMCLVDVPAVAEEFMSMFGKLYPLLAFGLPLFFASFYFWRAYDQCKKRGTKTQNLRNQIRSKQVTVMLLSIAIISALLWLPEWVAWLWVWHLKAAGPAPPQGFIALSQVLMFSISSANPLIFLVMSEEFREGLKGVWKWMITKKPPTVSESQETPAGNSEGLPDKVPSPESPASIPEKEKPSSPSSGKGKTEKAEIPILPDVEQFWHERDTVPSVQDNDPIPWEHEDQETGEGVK
# Hits are given with their value; – = inactive.
SMILES,MITF inh,TEAD-YAP block,FBW7 activator,GPR151 ag
COc1cccc(N2C(=O)/C(=C\c3ccc(OC)cc3OC)C(=O)NC2=S)c1,–,–,–,–
CCN(CC)c1ccc2cc(-c3nc4ccccc4s3)c(=O)oc2c1,–,77,–,–
COc1cccc(CC(=O)N2CCC3(CC2)OCc2ccccc2O3)c1,–,–,–,–
c1ccc(-c2ccc(OCCCN3CCNCC3)cc2)cc1,–,–,–,–
Cc1cc(NC(=O)CCCC(=O)c2ccccc2)n[nH]1,–,47,–,–
O=C(COc1ccc(Cl)cc1Cl)Nc1ccc(O)cc1,–,32,–,–
Cc1c(N=CN(C)C)cc([N+](=O)[O-])cc1[N+](=O)[O-],–,–,–,–
C/C(=N\NC(=O)C1COc2ccccc2O1)c1ccc(Br)cc1 (configuration not stated),–,37.8,–,–
CC1(C)CC(N2CCCC2)=CC(=[N+]2CCCCCC2)C1,–,66.1,–,–
Cc1ccc(NC(=O)Cn2nnc(-c3ccccc3NC(=O)C3CC3)n2)cc1,–,–,–,–
COC(=O)c1c(NC(=O)CSc2nnc(N)s2)sc(C)c1C,–,–,–,–
COc1cc(OCc2cccc(C(=O)O)c2)ccc1C=C1C(=O)NC(=S)NC1=O,–,86,–,–
CCOc1ccc(C(Nc2ccccn2)c2ccc3cccnc3c2O)cc1 (configuration not stated),–,85.9,–,–
O=C(COc1cccc(-c2nc(Nc3ccc4[nH]ncc4c3)c3ccccc3n2)c1)Nc1cccnc1,–,37,–,–
Cc1ccc(C(=O)CCC(=O)Nc2cc(C)[nH]n2)cc1,–,–,–,–
CC(C)CC(c1nnnn1Cc1ccc(F)cc1)N1CCN(C)CC1 (configuration not stated),–,–,–,–
Cc1ccc(NC(=O)Cn2nnc(-c3ccccc3NC(=O)c3cccs3)n2)cc1,–,54,–,–
COc1cc2nc(NCCCN3CCCCC3)n3nc(-c4cccnc4)nc3c2cc1OC,–,37.4,–,–
Cc1nc2cc(-c3ccccc3)nn2c(C)c1CCC(=O)O,–,51,–,–
COc1cc(C(Nc2ccccn2)c2ccc3cccnc3c2O)cc(Br)c1OC (configuration not stated),–,76.2,–,–
CCOCCCNC(=O)CN1CCC(O)(c2ccccc2F)CC1,–,–,–,–
COc1c(Cl)cc(Cl)cc1C(=O)O,–,–,–,–
CCN(CC)c1ccc(N=Cc2c(O)[nH]c(=S)[nH]c2=O)cc1,51,–,–,–
Cc1nc(C)c(/C(O)=C/c2nc3ccccc3oc2=O)s1,58,–,–,–
Cc1ccc(-c2cccc3cnc(NC4CCN(C(=O)N5CCCC5)C4)nc23)cn1 (configuration not stated),–,–,–,–
SMILES,MITF inh,TEAD-YAP block,FBW7 activator,GPR151 ag
CC(=O)c1c(C)n(CC(=O)N2CCCc3ccccc32)c2ccccc12,–,–,–,–
O=C(N/N=C\c1ccc(O)cc1O)c1ccc(=O)[nH]n1,59.7,–,–,–
CC(C)c1ccc(OCc2cccc(C(=O)NCCN(C)C)c2)cc1,–,86,–,–
O=C(NCCc1ccccc1)c1ccc(OC2CCN(C(=O)c3cscn3)CC2)cc1,–,64,–,–
CN1CCC(=NNC(=O)C2COc3ccccc3O2)CC1 (configuration not stated),–,37.5,–,–
Cc1nnc(NC(=O)CN2CCOCC2)s1,–,–,–,–
COc1ccc(N2CC(C(=O)NCc3ccccc3C)CC2=O)cc1 (configuration not stated),–,–,–,–
c1ccc(CNc2nc(Nc3cccnc3)nc3c2ncn3-c2ccsc2)cc1,–,–,–,–
CCOC(=O)c1cnc2c(OC)cccc2c1Nc1ccc(OC)cc1OC,–,53,–,–
COc1ccc(/C=C/C(=O)Nc2nc3ccccc3n2C)cc1,–,–,–,–
CCOC(=O)/C=C1\SCC(=O)N1CC(O)c1ccc(Cl)cc1 (configuration not stated),–,–,–,–
O=C(Nc1nc2c(s1)CCc1ccccc1-2)c1ccco1,–,–,–,–
O=C(C1CCN(Cc2ccccc2O)CC1)N1CCCCC1,52,–,–,–
